Screening data (PubChem BioAssay)
FLuc modulator = qHTS profiling assay for firefly luciferase inhibitor/activator using purifed enzyme and Km concentrations of substrates (counterscreen for miR-21 project); purified FLuc, Km substrates, luminescence inhibition; Luciferin 4-monooxygenase (Photinus pyralis), P08659; hit rate 6.9% among 360,000; Potency, µM (titrated, usually from 57.5 µM), actives largely listed as inhibitors; note: nearly all actives have a fitted effect of over 55% in size
Target sequence (P08659 whole entry, looked up): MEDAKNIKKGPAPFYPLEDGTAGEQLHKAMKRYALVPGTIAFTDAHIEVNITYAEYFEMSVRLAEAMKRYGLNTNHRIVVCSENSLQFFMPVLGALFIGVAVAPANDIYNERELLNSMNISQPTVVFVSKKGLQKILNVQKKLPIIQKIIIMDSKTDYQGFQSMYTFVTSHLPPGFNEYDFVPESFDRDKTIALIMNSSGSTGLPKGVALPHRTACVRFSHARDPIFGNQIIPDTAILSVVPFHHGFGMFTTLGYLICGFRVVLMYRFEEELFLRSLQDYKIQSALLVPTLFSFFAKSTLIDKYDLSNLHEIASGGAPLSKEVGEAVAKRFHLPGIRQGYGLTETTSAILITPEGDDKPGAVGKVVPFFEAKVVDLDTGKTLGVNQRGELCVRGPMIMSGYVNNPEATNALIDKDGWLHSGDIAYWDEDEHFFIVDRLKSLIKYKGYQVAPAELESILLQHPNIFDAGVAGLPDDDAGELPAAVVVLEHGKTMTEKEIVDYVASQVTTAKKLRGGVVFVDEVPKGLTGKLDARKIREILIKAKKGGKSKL
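Purified P. pyralis luciferase, 10 nM final, with Km-level 10 uM D-luciferin and 10 uM ATP in 50 mM Tris acetate pH 7.5, 10 mM Mg acetate, 0.01% Tween-20, 0.05% BSA; 6-point qHTS titration about 60 µM downward; luminescence read.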
SMN2 splice enh = qHTS Assay for Enhancers of SMN2 Splice Variant Expression. HEK293 SMN2-luciferase splicing reporter, luminescence, 30-36 h. hit rate 2.8% among 210,000. Potency, µM (highest dose often 46.1 µM), usual class: activators; note: nearly all actives have a fitted effect of over 55% in size
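qHTS luciferase splicing reporter: luminescence rises when SMN2 exon 7 is included in transfected HEK293 cells. Compound exposure lasted 30-36 h at 37C, with 4.5 mM final sodium butyrate as control, followed by a ONE-Glo read.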
ELG1 genotox = qHTS screen for small molecules that induce genotoxicity in human embryonic kidney (HEK293T) cells expressing luciferase-tagged ELG1; hit rate 1.3% among 330,000; Potency, µM (doses to about 46 µM), most hits filed as activators; HEK293T ELG1-luciferase reporter, luminescence, 16 h; note: nearly all actives have a fitted effect of over 60% in size
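HEK293T cells expressing luciferase-tagged ELG1 were exposed to compound or DMSO vehicle for 16 hr at 37 °C and 5% CO2. Luciferase activity was then measured with ONE-Glo after 30 min at room temperature.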
NPC1 promoter act = qHTS Assay for NPC1 Promoter Activators; Huh7 NPC1 promoter luciferase reporter, 24 h; Potency, µM (doses to about 9.22 µM), usual class: activators; hit rate 2.4% among 320,000; note: nearly all actives have a fitted effect of over 60% in size
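Quantitative HTS used a cell-based reporter: Huh7 cells stably bearing the NPC1 promoter upstream of luciferase were treated with compounds for 24 h, and promoter activation was read as luminescence.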
Rab9 promoter act = qHTS Assay for Rab9 Promoter Activators | Potency, µM (series often up to 9.22 µM), usual class: activators | AID 485297, 2010 | hit rate 2.8% among 320,000 | Huh7 Rab9 promoter-luciferase reporter, luminescence, 24 h; note: nearly all actives have a fitted effect of over 60% in size
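Luminescence from Amplite-detected luciferase (10 minutes, ambient) reports Rab9 promoter activation. Before that, stable Rab9-luciferase Huh7 cells (1500/well, reduced-serum OP-MEM I plus 10% FBS) were exposed to compound for 24 hours at 37C.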
A number is an active result; 0 = inactive; ? = inconclusive; - = not tested or not shown. Only some compounds are listed: those with a hit (about 7.5% of all), similar ones and a draw of the others. Calls come from the whole dose curve; as a rule, active = well fitted curve in the direction sought with a large enough effect; inconclusive = small, poorly fitted or top-dose-only effect, or another doubt; inactive = no such curve, though single readings can be large; an effect the other way counts as inactive or inconclusive.

SMILES	FLuc modulator	SMN2 splice enh	ELG1 genotox	NPC1 promoter act	Rab9 promoter act
Cc1ccc2nc(-c3ccc(NC(=O)CSCC(=O)O)cc3)sc2c1	1.7µM	-	?	4µM	2.8µM
COc1cc(/C=N/Nc2ccc(Cl)c(C(=O)O)c2)ccc1OC(=O)c1cccs1	23.9µM	0	0	0	?
CCOC(=O)N/N=C/c1cn(Cc2ccc(Cl)cc2)c2ccccc12	0	0	0	0	0
CCOC(=O)c1c(NC(=O)C(=O)N/N=C/c2ccc(O)c(OC)c2)sc2c1CCCCC2	0	0	0	0	0
CC(=O)Nc1ccc(S(=O)(=O)N2CCC(c3nnc(-c4ccc(C)cc4)o3)CC2)cc1	0	0	0	0	0
Cc1nn(C)c(C)c1C(C)NC(=O)c1cc(COc2ccc(F)c(F)c2)on1 (configuration not stated)	21µM	-	0	?	?
O=C(O)c1cccc(-n2cc(-c3cccc(C(F)(F)F)c3)cn2)c1	1.2µM	-	?	0.32µM	0.35µM
Cc1ccc(C(=O)Nc2ccc3nc(C)sc3c2)s1	6.7µM	13µM	?	2.2µM	1.8µM
Cc1cc(C)nc(SCC(=O)NCC2COc3ccccc3O2)n1 (configuration not stated)	0	-	0	0	0
COc1cccc(C(=O)NC(=S)Nc2nnn(C)n2)c1	0	0	0	0	0
CCOc1ccc(C(=O)N/N=C/c2cccc3cccnc23)cc1	6.7µM	0	0	0	0
COc1cc(/C=N/NC(=O)c2nc(C)cc(C)n2)ccc1O	?	?	0	0	0
CC(OC(=O)Cc1n[nH]c(=O)c2ccccc12)C(=O)Nc1ccc(S(N)(=O)=O)cc1 (configuration not stated)	0	-	0	0	0
c1ccc(-c2nnsc2Sc2ccccn2)cc1	17µM	0	0	0	0
COc1ccc(CCNC(=O)CCCn2nc(C)c3sc4ccccc4c3c2=O)cc1OC	13µM	-	-	-	-
O=c1oc(CCCO)cc2ccc(C#Cc3cccnc3)cc12	-	-	0	-	-
CN(C)c1ccc(NC(=O)c2ccc(Cn3cc([N+](=O)[O-])cn3)cc2)cc1	12µM	0	0	0	0
COc1ccc(S(=O)(=O)Nc2cc(-c3cn4ccc(C)cc4n3)ccc2C)cc1OC	15µM	0	-	-	-
CCc1nnc(NC(=O)Nc2ccccc2OC)s1	?	?	?	0	0
O=C1NN(c2ccc(Cl)c(Cl)c2)C(=O)/C1=C/c1ccc(-c2ccccc2C(=O)O)o1	?	-	0	0	0
O=C(/C=C/c1ccc(Cl)cc1Cl)NCc1ccncc1	?	0	0	0	0
CCc1ccccc1NC(=S)N1CCNC(=O)C1CC(=O)OC (configuration not stated)	0	0	0	0	0
O=C1c2ccc([N+](=O)[O-])cc2NC(c2ccco2)N1/N=C/c1ccco1 (configuration not stated)	?	-	0	0	0
O=C(CN1c2cccc3cccc(c23)S1(=O)=O)NCc1ccc(F)cc1	-	-	0	-	-
CCOC(=O)CSc1nc2cc3c(cc2cc1C#N)OCCO3	?	5.6µM	6.5µM	2µM	?
SMILES	FLuc modulator	SMN2 splice enh	ELG1 genotox	NPC1 promoter act	Rab9 promoter act
O=C(N/N=C/c1ccc(OCc2ccccc2)cc1)c1ccncc1	0	16µM	?	0	0
COc1ccc(C(=O)CN2Cc3ccccc3C2=N)cc1	11µM	-	2.6µM	4µM	2.5µM
COc1ccccc1OCc1ccc(C(=O)Nc2ccccc2F)cc1	0	-	0	?	?
CC(C)Cc1cc(C(=O)Nc2ccc3c(c2)OCO3)no1	5.4µM	16µM	4.6µM	3.2µM	3.2µM
CCOC(=O)c1nnc(-c2ccc(C)cc2)nc1Sc1ccc(Cl)cc1	0	0	0	0	0
CCc1sc(C(=O)Nc2nccs2)cc1C	1.3µM	-	?	3.5µM	3.2µM
COc1ccc(NC(=O)C2CCCO2)cc1 (configuration not stated)	0	0	0	0	0
O=Cc1cccc(OC(=O)c2ccc(Cl)cc2Cl)c1	17µM	?	12µM	?	?
CN1CCN(c2oc(-c3ccccc3Cl)nc2S(=O)(=O)c2ccccc2)CC1	0	-	0	0	0
COc1cccc(Nc2nc3ccccc3nc2NS(=O)(=O)c2ccc(NC(C)=O)cc2)c1	24µM	-	0	0	0
COc1cccc(/C=C/C(=O)NNC(=O)c2ccncc2)c1OC	21µM	-	0	0	0
O=C(CCCc1cccs1)Nc1ccc2c(c1)OCO2	10.7µM	14.1µM	?	2.24µM	2.82µM
C(=N\n1cnnc1)/c1ccc(OCc2cccc3ccccc23)cc1	?	14.1µM	?	?	?
OC1(c2cccc(C(F)(F)F)c2)CCN(CCN2CCCCC2)CC1	0	-	0	0	0
COc1ccc(N2Cc3cccc(C(=O)Nc4ccc(C)cc4)c3C2=O)cc1	0	0	-	-	-
Cc1ccc(CC(=O)Nc2cccc(C)n2)cc1	?	13µM	21µM	?	?
O=C(Cn1nnc(-c2ccccc2)n1)NC1CCS(=O)(=O)C1 (configuration not stated)	0	-	0	0	0
O=C(CSC1=NCCS1)N1CCc2ccccc21	13.5µM	?	8.2µM	?	3.98µM
O=C(O)c1cc(-c2ccccc2)on1	0	0	0	0	0
Cc1ccsc1C(=O)N1CCc2ccccc2C1	?	-	?	0	0
O=C(NCCc1cccs1)c1ccc(Cl)c(Cl)c1	10.7µM	-	?	3.16µM	2.24µM
O=C(Nc1nccs1)C(=O)c1c[nH]c2ccccc12	7.6µM	?	8.2µM	?	3.2µM
O=C(Nc1ccccc1F)c1oc2ccccc2c1NC(=O)c1c(F)cccc1F	0	0	-	-	-
COc1ccc(OCCSc2nc3ccccc3n2CCC(=O)O)cc1	0	-	0	0	0
CN(C)S(=O)(=O)c1cccc(C(=O)Nc2ccccc2[N+](=O)[O-])c1	?	0	0	0	0
SMILES	FLuc modulator	SMN2 splice enh	ELG1 genotox	NPC1 promoter act	Rab9 promoter act
CCCc1cc(C(=O)Nc2nnc(C)s2)cs1	9.5µM	?	?	?	3.5µM
CCOC(=O)CNC(=O)CSc1ncnc2c1cnn2-c1ccccc1	0	0	0	0	0
CCOC(=O)C(=NC1CCS(=O)(=O)C1)NNc1ccccc1Cl (configuration not stated)	17µM	-	0	0	0
Cc1cc(=O)[nH]c(N/N=C/c2ccc([N+](=O)[O-])cc2)n1	0	0	0	0	0
Cc1ccc(C(=O)Nc2ccc(O)cc2C(=O)O)cc1C	3.4µM	0	0	0	0
O=C(CCn1cnc2onc(-c3ccc(F)cc3)c2c1=O)Nc1cccc(C(F)(F)F)c1	0	-	-	-	-
Clc1ccc(OCCCN2CCCCC2)c(Br)c1	15µM	?	0	?	?
COc1ccc(C(=O)Nc2nc3ccc(S(C)(=O)=O)cc3s2)cc1	?	0	0	0	0
N#CC(c1ccc(Cl)cc1)c1ncc(C(F)(F)F)cc1Cl (configuration not stated)	0	0	0	0	0
CNC(=O)COC(=O)c1cc2c(s1)CCCC2	0	0	0	0	0
